The text below walks through data of PubChem BioAssay.

Records with an inconclusive call do not appear. Calls of active or inactive are those of the source.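 How the source made its calls, unless noted: active means inhibition above 50%, about 3 SD of the validation set; inactive means the rest.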

Assay [1] can be described thus: rapamycin-like changes in RPL19A-GFP expression – cell-based, S. cerevisiae, multiplex flow cytometry, primary screen (AID 1862; in the data active means percent of DMSO control GFP below about 86%;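 further: lower values mimic rapamycin by blocking the RPL19A rise seen in DMSO cells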). The settings on record: S. cerevisiae RPL19A-GFP strain, flow cytometry fluorescence, 3 h; at 10 µM; stronger effect = lower value. (Flow cytometry measures light scatter and fluorescence of single cells or particles in a stream.)
The nature of assay [2]: TOR pathway GLN3 branch reporter MEP2-GFP changes – S. cerevisiae, multiplex flow cytometry, primary screen (AID 1867;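 active means GFP response, as percent of the DMSO control, above the screen-wide mean plus 3 SD, about 139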;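 further: median GFP channel fluorescence of barcode-gated MEP2-GFP cells measured by flow cytometry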). To be noted: S. cerevisiae MEP2-GFP strain, 3 h, at 10 µM, stronger effect = higher value, 100% means same as DMSO wells.
A short description of assay [3]: TOR pathway RTG branch CIT2 reporter changes – S. cerevisiae, GFP fusion, multiplex flow cytometry, primary screen (AID 1870;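 active means percent response above a set limit, the screen-wide mean plus 3 SD, cut at about 130% in these data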;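 further: barcoded CIT2-GFP strain pooled with four other GFP strains with rapamycin as positive control; median GFP fluorescence per well over plate mean of DMSO wells so 100% = DMSO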). The settings on record: S. cerevisiae CIT2-GFP expression, 3 h, at 10 µM, stronger effect = higher value.
The nature of assay [4]: TOR pathway LAP4-GFP level changes – S. cerevisiae, multiplex flow cytometry, primary screen (AID 1873;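 active means GFP signal, as percent of the solvent control, above the screen mean plus 3 SD, about 149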). The settings on record: S. cerevisiae LAP4-GFP expression, 3 h, at 10 µM, stronger effect = higher value.
A short description of assay [5]: yeast AGP1-GFP level changes, GLN3 branch – cell-based, multiplex flow cytometry, S. cerevisiae, primary screen (AID 1887;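 active means GFP signal above the screen-wide mean plus 3 SD, that is over about 124.5% of the solvent control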;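 further: AGP1-GFP fusion strain of S. cerevisiae within a five-strain barcoded multiplex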). The settings on record: 3 h, at 10 µM, stronger effect = higher value.
Assay [6] is described as follows: reduced mouse 2C T cell binding to pMHC/ICAM-1 vesicles – MLPCN validation set, flow cytometry, LFA-1/ICAM-1 modulator project, pilot screen (AID 2523;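 active means response below a set limit, under 55% cells CD8-positive and vesicle-bound, and CD8 cells' 90th-percentile brightness under 279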;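 on vesicle binding response: mean PE anti-B7-1 fluorescence of CD8+ cells relative to row control; 100% = QL9-loaded vesicles with DMSO vehicle in the same plate row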). The settings on record: 2C mouse CD8+ T cells, at 7 µM, stronger effect = lower value; double positive events: measured here: CD8+/vesicle+ event percentage.
For assay [7], the target named is Integrin beta-1 (Homo sapiens) + Integrin alpha-4 (Homo sapiens) (UniProt P13612+P05556). Briefly: alpha4beta1 integrin LIBS antibody binding reduction – U937 cells, HUTS-21 mAb, flow cytometry, validation set, VLA-4 allosteric modulator project, pilot screen (AID 2674).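 Further: antibody binding induced by the VLA-4 ligand LDV present at three times its Kd; 0% = LDV ligand with antibody and no compound and 100% = antibody without LDV.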 To be noted: HUTS-21 LIBS mAb binding, at 6.7 µM, stronger effect = higher value, binding induced by LDV ligand.

Assay [8] can be described thus: calorie-restriction mimetic ROS inhibitors, yeast – validation compound set, pilot screen (AID 2706;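 active means superoxide response below 65% of plate, a cut near 3 SD across the whole screen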;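 further: yeast exposed to compound for one week at 30 degrees C before staining; 100% = mean of all compound wells on the same plate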). To be noted: S. cerevisiae aging, superoxide DHE fluorescence; at 10 µM, stronger effect = lower value.
Assay [9] concerns the target Beta-adrenergic receptor kinase 1 (Homo sapiens) (UniProt P25098). Description: GRK2 binders displacing RNA aptamer, biochemical, validation, human GRK2, bead flow cytometry (AID 488806;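 active means aptamer binding inhibition above 30%, about 3 SD of noise from non-fluorescent compounds; inactive means inhibition at or below 30%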). The settings on record: bead-bound GRK2, FAM-aptamer displacement, at 10 µM, stronger effect = higher value.
Assay [10] has as its target AP-2 complex subunit beta (Homo sapiens) (UniProt P63010). Description: beta-arrestin/AP2 interaction blockers – biochemical, validation set, GST-AP2 beads, flow cytometry, pilot screen (AID 504541;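 active means inhibition above 54%, about 3 SD of non-fluorescent compounds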;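 further: AP2 carries R879A mutation and is captured from E. coli lysate; bead-bound FITC arrestin peptide fluorescence measuring arrestin peptide binding to AP2; 0% = DMSO wells and 100% = excess unlabeled arrestin peptide control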). To be noted: FITC arrestin peptide, at 10 µM, stronger effect = higher value, AP2 beta2 appendage fragment, R879A mutant.
Assay [11] is described as follows: cytosolic pH regulators acting via V-ATPase – S. cerevisiae, pHLuorin, HTS validation (AID 504600; in the data active means response above about 15%;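 further: plate controls were DMSO for no effect and reference compound for full effect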). To be noted: V-ATPase proton transport, at 10 µM, stronger effect = higher value.
The test system of assay [12] is anti-desmoglein-3 scFv antibody binding to human DSG3. Briefly: blockers of pathogenic pemphigus antibody–desmoglein-3 binding – biochemical, validation compound set, bead-based, flow cytometry, pilot screen (AID 588368;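 active means binding below the plate cutoff, the plate median minus 3 SD, with a reading above zero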;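 further: signal is the median channel fluorescence of bead-bound GFP antibody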). The settings on record: Protein G beads, DSG3-Fc, scFv-GFP binding, at 10 µM, stronger effect = lower value.
Assay [13] in a line: Nile Red efflux blockade in pump-expressing yeast – validation compound set, multiplex, phenotypic, pilot screen (AID 588506;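 active means efflux inhibition above 0.42, the validation set average plus 4 SD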;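 further: Nile Red retained in cells so higher fluorescence means more efflux inhibition; 0 = negative control wells and 1 = enniatin B 25 µM full block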). To be noted: S. cerevisiae pump-expressing triplex, Nile Red efflux flow cytometry; at 10 µM; stronger effect = higher value; the pumps come from Candida albicans.
Assay [14] has as its target ATP-binding cassette sub-family B member 6 (Homo sapiens) (UniProt Q9NP58). Description: blockers of ABCB6-driven porphyrin uptake – K562-ABCB6 cells, flow cytometry, validation set, pilot screen (AID 588550;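 active means inhibition above the screen-wide mean plus 3 SD, about 51%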;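 further: 0% = DMSO wells and 100% = benzethonium chloride 70 µM positive control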). To be noted: K562-ABCB6 porphyrin accumulation, 1 h, at 10 µM, stronger effect = higher value.
Assay [15] in a line: AML differentiation inducers, ER-HoxA9 marrow cells – cell-based, GFP/MAC1 double positive, flow cytometry, validation set, primary screen (AID 588685;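 active means differentiation response of at least 50%, scaled between solvent and reference control, from cells with both markers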;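 further: compound exposure lasts four days before antibody staining and flow analysis; 0% = DMSO wells and 100% = 5 µM fulvestrant positive control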). To be noted: stronger effect = higher value, normalized: vehicle 0, fulvestrant 100.
Assay [16] addresses Beta-2 adrenergic receptor (Homo sapiens) (UniProt P07550). Description: agonist-induced loss of surface beta2AR – cell-based, FAP fluorogen, flow cytometry, validation set, pilot screen (AID 504459;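 active means percent response above 42, roughly 3 SD of non-fluorescent test compounds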;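 further: agonist-driven loss of surface beta2AR via internalization measured by FAP dye flow cytometry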). To be noted: Am2.2-beta2AR cells, at 10 µM, stronger effect = higher value.

Sequence of AP-2 complex subunit beta (Homo sapiens) (P63010 whole entry, looked up, the tested form may be a part, one chain of several): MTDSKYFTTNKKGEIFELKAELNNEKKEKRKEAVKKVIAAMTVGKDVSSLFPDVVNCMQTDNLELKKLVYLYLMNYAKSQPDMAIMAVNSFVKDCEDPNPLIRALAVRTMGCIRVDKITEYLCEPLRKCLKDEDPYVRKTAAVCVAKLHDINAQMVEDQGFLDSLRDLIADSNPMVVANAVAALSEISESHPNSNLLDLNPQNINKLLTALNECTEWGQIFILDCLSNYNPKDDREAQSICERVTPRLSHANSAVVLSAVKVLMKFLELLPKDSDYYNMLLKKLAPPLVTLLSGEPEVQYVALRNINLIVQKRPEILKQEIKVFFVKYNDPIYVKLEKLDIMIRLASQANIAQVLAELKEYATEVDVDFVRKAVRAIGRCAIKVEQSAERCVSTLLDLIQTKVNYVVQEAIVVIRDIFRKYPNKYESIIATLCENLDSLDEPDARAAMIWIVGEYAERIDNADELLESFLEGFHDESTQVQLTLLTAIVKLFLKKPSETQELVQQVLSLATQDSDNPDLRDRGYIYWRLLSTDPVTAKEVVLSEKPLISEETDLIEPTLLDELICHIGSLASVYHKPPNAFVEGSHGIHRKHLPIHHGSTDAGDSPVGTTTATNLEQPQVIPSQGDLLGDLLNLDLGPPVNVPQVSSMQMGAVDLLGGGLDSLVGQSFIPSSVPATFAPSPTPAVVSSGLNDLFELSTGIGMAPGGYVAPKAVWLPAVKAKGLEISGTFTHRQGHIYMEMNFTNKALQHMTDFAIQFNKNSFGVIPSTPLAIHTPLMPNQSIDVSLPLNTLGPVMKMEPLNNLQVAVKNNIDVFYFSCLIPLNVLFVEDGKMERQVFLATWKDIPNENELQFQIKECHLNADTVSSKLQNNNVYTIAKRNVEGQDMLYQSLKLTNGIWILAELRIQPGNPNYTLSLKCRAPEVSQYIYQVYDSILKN
Sequence of ATP-binding cassette sub-family B member 6 (Homo sapiens) (Q9NP58 whole entry, looked up): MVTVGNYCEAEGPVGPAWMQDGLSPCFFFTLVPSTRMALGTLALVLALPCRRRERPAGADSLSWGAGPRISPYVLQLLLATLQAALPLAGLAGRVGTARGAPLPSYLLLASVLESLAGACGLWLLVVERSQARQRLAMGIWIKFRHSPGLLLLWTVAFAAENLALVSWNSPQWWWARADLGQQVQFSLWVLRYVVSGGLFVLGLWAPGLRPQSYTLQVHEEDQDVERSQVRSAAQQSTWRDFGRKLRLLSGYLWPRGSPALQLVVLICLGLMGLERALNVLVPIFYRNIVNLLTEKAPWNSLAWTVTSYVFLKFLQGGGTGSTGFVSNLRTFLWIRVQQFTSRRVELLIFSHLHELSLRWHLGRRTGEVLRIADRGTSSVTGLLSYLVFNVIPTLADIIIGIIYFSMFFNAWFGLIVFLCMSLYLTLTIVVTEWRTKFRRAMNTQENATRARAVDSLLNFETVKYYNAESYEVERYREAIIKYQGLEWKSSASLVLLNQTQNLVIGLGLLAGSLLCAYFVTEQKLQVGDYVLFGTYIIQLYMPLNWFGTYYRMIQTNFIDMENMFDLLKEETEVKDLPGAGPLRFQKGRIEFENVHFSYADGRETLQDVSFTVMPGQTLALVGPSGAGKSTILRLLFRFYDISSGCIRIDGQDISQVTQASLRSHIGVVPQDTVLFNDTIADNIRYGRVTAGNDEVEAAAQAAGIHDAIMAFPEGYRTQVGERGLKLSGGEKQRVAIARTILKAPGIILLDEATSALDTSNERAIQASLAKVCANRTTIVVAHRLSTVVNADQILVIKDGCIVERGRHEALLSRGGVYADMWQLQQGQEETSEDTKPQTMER
Sequence of Integrin beta-1 (Homo sapiens) + Integrin alpha-4 (Homo sapiens) (P05556 whole entry, looked up): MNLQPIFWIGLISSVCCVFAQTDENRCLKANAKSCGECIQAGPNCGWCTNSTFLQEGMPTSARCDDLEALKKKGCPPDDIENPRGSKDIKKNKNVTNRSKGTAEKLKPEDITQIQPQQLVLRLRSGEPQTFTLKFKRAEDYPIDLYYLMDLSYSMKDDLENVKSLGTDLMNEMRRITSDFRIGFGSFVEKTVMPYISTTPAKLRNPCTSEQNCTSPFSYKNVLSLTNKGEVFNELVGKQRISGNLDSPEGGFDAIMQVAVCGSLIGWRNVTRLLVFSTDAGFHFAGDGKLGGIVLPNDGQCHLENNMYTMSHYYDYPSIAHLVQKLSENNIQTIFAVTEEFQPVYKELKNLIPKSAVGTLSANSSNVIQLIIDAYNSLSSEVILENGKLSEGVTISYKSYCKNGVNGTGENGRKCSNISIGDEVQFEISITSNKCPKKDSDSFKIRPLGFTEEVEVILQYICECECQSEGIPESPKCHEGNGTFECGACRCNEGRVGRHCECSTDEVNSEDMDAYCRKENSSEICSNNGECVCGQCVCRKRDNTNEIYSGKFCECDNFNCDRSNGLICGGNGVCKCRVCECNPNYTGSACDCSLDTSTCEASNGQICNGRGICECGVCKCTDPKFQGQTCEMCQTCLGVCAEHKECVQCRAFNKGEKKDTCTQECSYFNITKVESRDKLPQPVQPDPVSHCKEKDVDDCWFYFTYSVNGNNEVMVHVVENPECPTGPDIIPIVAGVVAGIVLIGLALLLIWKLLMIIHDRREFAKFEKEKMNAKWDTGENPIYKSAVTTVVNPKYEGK
Sequence of Integrin beta-1 (Homo sapiens) + Integrin alpha-4 (Homo sapiens) (P13612 whole entry, looked up): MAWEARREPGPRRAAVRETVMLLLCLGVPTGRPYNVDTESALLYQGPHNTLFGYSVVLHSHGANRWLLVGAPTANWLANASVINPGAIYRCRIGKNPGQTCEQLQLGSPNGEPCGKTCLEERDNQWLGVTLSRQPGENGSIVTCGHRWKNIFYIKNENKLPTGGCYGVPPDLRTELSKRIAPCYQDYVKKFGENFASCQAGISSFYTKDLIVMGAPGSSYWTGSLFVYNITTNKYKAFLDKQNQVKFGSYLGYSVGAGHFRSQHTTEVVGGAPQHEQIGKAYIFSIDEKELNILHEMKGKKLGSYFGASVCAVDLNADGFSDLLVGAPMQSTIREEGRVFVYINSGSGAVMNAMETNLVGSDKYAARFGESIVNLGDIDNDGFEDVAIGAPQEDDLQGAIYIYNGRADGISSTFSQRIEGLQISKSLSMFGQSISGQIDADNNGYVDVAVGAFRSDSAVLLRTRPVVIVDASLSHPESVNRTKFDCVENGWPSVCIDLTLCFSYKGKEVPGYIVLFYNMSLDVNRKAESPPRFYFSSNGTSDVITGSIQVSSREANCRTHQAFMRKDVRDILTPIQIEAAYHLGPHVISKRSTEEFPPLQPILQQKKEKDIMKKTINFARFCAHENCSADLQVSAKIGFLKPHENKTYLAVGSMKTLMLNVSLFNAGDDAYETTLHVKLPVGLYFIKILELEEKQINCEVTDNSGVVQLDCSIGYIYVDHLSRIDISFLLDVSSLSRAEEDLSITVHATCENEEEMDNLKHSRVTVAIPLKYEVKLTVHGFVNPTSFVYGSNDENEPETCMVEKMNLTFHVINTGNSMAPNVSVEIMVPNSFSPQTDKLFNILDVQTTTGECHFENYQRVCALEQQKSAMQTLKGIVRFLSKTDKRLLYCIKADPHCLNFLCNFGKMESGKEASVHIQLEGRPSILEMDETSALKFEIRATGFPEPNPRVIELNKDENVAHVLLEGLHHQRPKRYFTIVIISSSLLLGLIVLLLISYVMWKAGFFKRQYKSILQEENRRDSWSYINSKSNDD
Sequence of Beta-adrenergic receptor kinase 1 (Homo sapiens) (P25098 whole entry, looked up): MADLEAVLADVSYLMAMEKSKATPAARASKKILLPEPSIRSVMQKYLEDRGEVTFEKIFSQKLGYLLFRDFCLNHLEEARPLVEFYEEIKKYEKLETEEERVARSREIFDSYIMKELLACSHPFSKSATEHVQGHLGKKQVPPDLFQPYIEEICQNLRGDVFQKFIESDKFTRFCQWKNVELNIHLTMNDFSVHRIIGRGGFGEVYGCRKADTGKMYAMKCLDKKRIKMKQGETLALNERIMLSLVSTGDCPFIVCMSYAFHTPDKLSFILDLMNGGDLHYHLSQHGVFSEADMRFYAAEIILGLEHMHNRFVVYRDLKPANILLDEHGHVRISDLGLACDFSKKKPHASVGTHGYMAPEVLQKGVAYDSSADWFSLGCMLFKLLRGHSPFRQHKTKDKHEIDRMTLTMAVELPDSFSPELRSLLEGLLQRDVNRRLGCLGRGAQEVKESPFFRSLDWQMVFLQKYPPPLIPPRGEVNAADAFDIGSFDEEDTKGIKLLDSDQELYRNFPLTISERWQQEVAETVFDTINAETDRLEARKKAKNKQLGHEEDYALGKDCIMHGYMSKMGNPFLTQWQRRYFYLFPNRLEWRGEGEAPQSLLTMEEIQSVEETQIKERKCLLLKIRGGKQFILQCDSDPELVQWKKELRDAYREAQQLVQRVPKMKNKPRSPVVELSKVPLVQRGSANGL
Sequence of Beta-2 adrenergic receptor (Homo sapiens) (P07550 whole entry, looked up): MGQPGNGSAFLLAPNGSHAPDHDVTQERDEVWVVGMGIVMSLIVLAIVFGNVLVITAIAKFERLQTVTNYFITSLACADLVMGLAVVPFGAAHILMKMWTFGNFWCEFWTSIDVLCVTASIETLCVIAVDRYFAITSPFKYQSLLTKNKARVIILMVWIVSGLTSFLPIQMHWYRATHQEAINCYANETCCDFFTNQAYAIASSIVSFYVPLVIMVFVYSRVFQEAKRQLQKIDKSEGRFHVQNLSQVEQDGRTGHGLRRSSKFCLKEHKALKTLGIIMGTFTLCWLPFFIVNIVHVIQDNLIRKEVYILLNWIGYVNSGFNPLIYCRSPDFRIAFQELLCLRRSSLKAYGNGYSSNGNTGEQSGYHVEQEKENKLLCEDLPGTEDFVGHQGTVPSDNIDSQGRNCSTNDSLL

A word on the inhibition: it is the relative decrease from the control value, in per cent. With `CC(=O)OCC(=O)C1=CCC2C3CCC4=CC(=O)C=CC4(C)C3(F)C(OC(C)=O)CC12C` (stereo not given), the percent of DMSO control GFP in [1] was 99.8% (inactive). The GFP response vs DMSO was 101% (inactive) in assay [2] and 84.3% (inactive) in [4]. In addition, the percent response of DMSO control in assay [3] was 106% (inactive). Besides, the GFP response, % of DMSO in assay [5] was 105% (inactive). Further, the double positive events in assay [6] stood at 59%. In assay [6], the vesicle binding response is 180% (inactive). The inhibition was 6.29% (inactive) in assay [7], -3.56% (inactive) in assay [10] and 9% (inactive) in [14]. The superoxide response (% of plate) in assay [8] was 87.6% (inactive). Moreover, the aptamer binding inhibition in [9] was 7% (inactive). In addition, the response in assay [11] is 6.47% (inactive). Also, the binding (% of control) in assay [12] is 96.2% (inactive). In addition, the efflux inhibition (fraction of control) in [13] is 0.18 (inactive). Also, the differentiation response in [15] was -11.5% (inactive).
Take `NC(=O)c1c(-c2ccccc2)oc2ccc(O)cc12`: in assay [1], the percent of DMSO control GFP was 100% (inactive). Moreover, the GFP response vs DMSO in assay [2] was 97.9% (inactive); in assay [4], 100% (inactive). Moreover, in assay [3], the percent response of DMSO control is 90% (inactive). Also, the GFP response, % of DMSO in [5] was 98.5% (inactive). In assay [6], this compound gave a double positive events of 66.7%. Also, the vesicle binding response in assay [6] is 260% (inactive). Also, the inhibition in assay [7] was 14.7% (inactive); in assay [10] it was -7.96% (inactive); in assay [14], 10% (inactive). Also, in assay [8], the superoxide response (% of plate) was 90.9% (inactive). For the same compound, in [9], the aptamer binding inhibition is 0% (inactive). The response in assay [11] was -1.1% (inactive). The binding (% of control) in assay [12] was 102% (inactive). Further, the efflux inhibition (fraction of control) in assay [13] is -0.09 (inactive). Moreover, the differentiation response in assay [15] was -13.1% (inactive).
As to `COc1ccc2c(c1)[nH]c1c(=O)n(Cc3ccccn3)cnc12`, the percent of DMSO control GFP in [1] is 97.7% (inactive). Besides, the values for the GFP response vs DMSO in assay [2] and in [4] were 97.7% (inactive) and 106% (inactive), respectively. Moreover, the percent response of DMSO control in assay [3] was 101% (inactive). Besides, the GFP response, % of DMSO in assay [5] is 96.1% (inactive). The double positive events in assay [6] is 64%. Besides, the vesicle binding response in [6] was 1600% (inactive). Besides, the figures for the inhibition in assay [7] and in assay [14] were -1.74% (inactive) and 3% (inactive), respectively. In addition, the superoxide response (% of plate) in [8] was 109% (inactive). For the same compound, the aptamer binding inhibition in assay [9] is -4% (inactive). Also, the response in assay [16] is 2.42% (inactive); in [11], -2.14% (inactive). Moreover, the binding (% of control) in assay [12] is 98% (inactive). Also, the efflux inhibition (fraction of control) in [13] is -0.5 (inactive). The differentiation response in assay [15] was 10.3% (inactive).
For the compound `CC(CCc1ccccc1)NCC(O)c1ccc(O)c(C(N)=O)c1` (stereo not given), the percent of DMSO control GFP in assay [1] is 99.5% (inactive). The GFP response vs DMSO in assay [2] is 98.9% (inactive); in [4], 109% (inactive). For the same compound, in assay [3], the percent response of DMSO control is 107% (inactive). In addition, the GFP response, % of DMSO in assay [5] was 105% (inactive). The compound further displayed a double positive events in [6] of 52.5%. The vesicle binding response in assay [6] was 175% (inactive). The inhibition was -2.11% (inactive) in assay [7], -4.92% (inactive) in assay [10] and 9% (inactive) in assay [14]. In assay [8], the superoxide response (% of plate) is 97.6% (inactive). Further, the aptamer binding inhibition in assay [9] was 0% (inactive). In addition, the response in [11] is -3.48% (inactive). Moreover, in [12], the binding (% of control) was 101% (inactive). Moreover, the efflux inhibition (fraction of control) in [13] is -0.2 (inactive). In addition, the differentiation response in [15] is -6.66% (inactive).
Consider `Nc1nnc(-c2cccc(Cl)c2Cl)c(N)n1`, for which the percent of DMSO control GFP in assay [1] is 101% (inactive). Further, the values for the GFP response vs DMSO in assay [2] and in assay [4] were 108% (inactive) and 100% (inactive), respectively. The percent response of DMSO control in [3] is 103% (inactive). In addition, in assay [5], the GFP response, % of DMSO is 103% (inactive). The compound further yielded a double positive events in assay [6] of 49.8%. The vesicle binding response in [6] is 120% (inactive). In addition, the inhibition was 9.63% (inactive) in assay [7], -13.2% (inactive) in assay [10] and 4% (inactive) in assay [14]. In [8], the superoxide response (% of plate) is 110% (inactive). In addition, the aptamer binding inhibition in assay [9] was 2% (inactive). For the same compound, the response in assay [16] was 6.9% (inactive); in [11], -3.91% (inactive). The binding (% of control) in [12] is 94.9% (inactive). The differentiation response in assay [15] was -8.96% (inactive).
